Bioassay records as filed in PubChem BioAssay.
MLLE-PAM2 inh – inhibitors of PABP1 MLLE–PAM2 peptide binding, primary screen, biochemical, fluorescence polarization, FITC-PAM2, GST-MLLE | Polyadenylate-binding protein 1 (Homo sapiens), P11940 | inhibition, % at 20 µM | 360,000 tested, 0.36% active | AID 588489, 2011; in the data active means inhibition above about 35%, passing the limit was not always enough
eIF4H FP inh – human eIF4H binding inhibitors, primary screen, translation initiation inhibitor project, biochemical, uHTS, fluorescence polarization | Eukaryotic translation initiation factor 4H (Homo sapiens), Q15056 | eIF4H fluorescence polarization binding assay | inhibition, % at 35 µM | 290,000 tested, 0.94% active | AID 2012, 2009;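 further: calls also rest on retests at 20 µM and on dose response follow-up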
ALR H2O2 inh – inhibitors of human ALR sulfhydryl oxidase, primary screen, biochemical, H2O2 detection, HRP-luminol luminescence, single point | 290,000 tested, 3.8% active | AID 485317, 2010 | FAD-linked sulfhydryl oxidase ALR (Homo sapiens), P55789 | purified ALR, DTT oxidation | inhibition, % (concentration not given with the values);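 active means mean replicate inhibition above about 79%, with every replicate also reaching it, limit read from the data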
Target sequence (P55789 whole entry, looked up): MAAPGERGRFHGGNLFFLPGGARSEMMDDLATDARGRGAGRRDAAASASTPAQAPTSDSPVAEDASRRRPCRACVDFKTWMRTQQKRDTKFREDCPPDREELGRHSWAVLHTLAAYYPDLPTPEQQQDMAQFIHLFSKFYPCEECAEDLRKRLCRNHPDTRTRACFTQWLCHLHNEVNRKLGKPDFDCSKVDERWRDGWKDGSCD
PABP polyA inh – PABP poly(A) RNA binding inhibitors, primary screen, biochemical, fluorescence polarization, uHTS; inhibition, % at 35 µM; 290,000 tested, 1% active; AID 2014, 2009;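 further: calls also rest on retests at 20 µM and on dose response follow-up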
Efflux pump inh – inhibitors of Candida efflux pumps in yeast, primary screen, S. cerevisiae, Nile Red, multiplex | S. cerevisiae Candida pump triplex | inhibition, % at 10 µM | 330,000 tested, 0.44% active | AID 485275, 2010;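 active means plate passing quality check with inhibition over a set limit, or well fluorescence over plate mean plus 4 SD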;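 further: Nile Red retained in pooled yeast measured as flow cytometry median fluorescence; higher means more Nile Red kept so more efflux inhibition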
SUMO HTRF inh – inhibitors of in vitro SUMOylation cascade, primary screen, biochemical, HTRF, uHTS; HTRF SUMOylation assay, SAE1/SAE2 + UBC9; AID 2006, 2009; SUMO-conjugating enzyme UBC9 (Homo sapiens), P63279; 290,000 tested, 0.36% active; inhibition, % at 35 µM; in the data active means inhibition above about 50%, passing the limit was not always enough
Target sequence (P63279 whole entry, looked up): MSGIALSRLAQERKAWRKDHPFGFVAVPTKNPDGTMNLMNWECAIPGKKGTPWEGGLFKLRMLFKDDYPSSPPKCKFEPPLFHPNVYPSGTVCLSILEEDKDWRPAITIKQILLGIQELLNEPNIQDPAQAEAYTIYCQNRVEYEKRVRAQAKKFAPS
Hits are given with their value; – = inactive; ? = inconclusive; · = no result given. Rows were chosen to be rich in hits. Some 4.7% of all compounds tested hit in one or more screens of this group. Unless noted, how the calls were made is not given here.

SMILES | MLLE-PAM2 inh | eIF4H FP inh | ALR H2O2 inh | PABP polyA inh | Efflux pump inh | SUMO HTRF inh
COc1cc(O)c2c(c1)OC(c1ccc(O)cc1)CC2=O (stereo unspecified) | – | – | – | – | – | –
CC(=O)Nc1ccc(Nc2ccc3c4c(cc(=O)n3C)-c3ccccc3C(=O)c24)cc1 | 65 | – | – | – | – | –
Cc1nn(C(C)C(=O)NCCCN2CCCC2)c(=O)c2nn(-c3ccccc3)c(C)c12 (stereo unspecified) | – | – | – | – | – | –
O=C(CSc1nc2nn(-c3ccccc3)c(=O)c-2c2n1CCCCC2)Nc1ccc(OC(F)F)cc1 | – | · | – | · | – | ·
COc1ccc(CNC(=S)Nc2ccc3nc(N4CCOCC4)cc(C)c3c2)cc1 | – | – | 98.8 | – | – | –
COc1ccccc1NC(=O)CCN1C(=O)c2ccccc2S1(=O)=O | – | – | · | – | – | –
FC(F)(F)c1cnc(NNC(=S)Nc2ccc(Cl)cc2)c(Cl)c1 | – | – | 98 | – | – | –
CC(C)C[C@H](NC(=O)N1CCn2c1nc1ccccc12)C(=O)NCC1CCCO1 (stereo partly specified) | – | · | – | · | – | ·
O=C(O)c1cccc(S(=O)(=O)Nc2cccc(S(=O)(=O)Nc3ccc(Br)cc3)c2)c1 | – | · | · | · | · | ·
Cc1cccc2c(N=Nc3ccc(S(=O)(=O)Nc4ccc(Cl)cc4)cc3[N+](=O)[O-])c(O)[nH]c12 | – | – | – | – | – | 68
Cc1ccc(CNS(=O)(=O)c2cc3c(cc2C)N(C)CCO3)cc1 | – | – | 89 | – | – | –
Cc1ccc(N2CCN(C(=O)CNS(=O)(=O)c3ccc(Br)s3)CC2C)cc1 (stereo unspecified) | – | – | 97.8 | – | – | –
CCCCN(C(=O)c1ccc(NC2CC2)c([N+](=O)[O-])c1)c1c(N)n(CC(C)C)c(=O)[nH]c1=O | – | · | – | · | – | ·
O=C(CSc1nnc2c(n1)[nH]c1ccccc12)Nc1ccc2c(c1)OCO2 | 37.1 | – | – | – | – | –
CC[N+](C)(CC)CCC(c1ccccc1)C1CCCCC1 (stereo unspecified) | – | – | – | 86.6 | – | –
COc1cccc(-n2ccnc2SCC(=O)NCc2ccccc2)c1 | – | – | – | – | – | –
O=C(NCc1cc(Cl)cc(Cl)c1)c1csc(COCCO)n1 | – | · | · | · | · | ·
Cc1cccn2c(=O)c3cc(C(=O)N(C)C)n(C)c3nc12 | 53 | ? | – | ? | – | –
COC(=O)c1cc(C(=O)OCC(=O)Nc2ccc(N3CCOCC3)cc2)cc([N+](=O)[O-])c1 | – | · | – | · | – | ·
Oc1ccc(-c2nc(-c3ccc(O)c(O)c3)cs2)cc1 | – | – | 99 | – | – | –
COc1cccc(-c2csc(NNC(=O)c3cccs3)n2)c1 | – | – | 96.0 | – | – | –
C/C(=N/NS(=O)(=O)c1ccc(Br)cc1)c1ccc(C)o1 | – | – | 98 | – | – | –
CCOC(=O)N1CCC(NC(=O)CS(=O)(=O)Cc2nc(-c3cccc(OC)c3)oc2C)CC1 | – | – | 99 | – | – | –
Nc1ccc(/C=C/C(=O)c2ccco2)cc1 | – | 53.8 | 98.9 | 5.4 | – | –
Cc1c(N)cc(N)cc1C(=O)O | – | 82.7 | – | 50.5 | – | –
SMILES | MLLE-PAM2 inh | eIF4H FP inh | ALR H2O2 inh | PABP polyA inh | Efflux pump inh | SUMO HTRF inh
O=C(CSc1ncn(-c2ccccc2)n1)Nc1ccc2c(c1)OCCO2 | 37 | – | – | – | – | –
O=C(C=Cc1cccs1)c1ccc(Cl)s1 | – | · | · | · | · | ·
COC(=O)CN1C(=O)C(O)(CC(=O)c2ccc(Br)cc2)c2ccccc21 (stereo unspecified) | – | – | 96.5 | – | – | –
O=C1CCCC2=C1C(c1ccc(Br)cc1)c1c([nH]c(=S)[nH]c1=O)N2 (stereo unspecified) | – | – | 83 | – | – | –
COc1cccc(-c2cnc(C(O)c3cc(C)ccc3C)[nH]2)c1 (stereo unspecified) | – | · | · | · | · | ·
O=C1C2CC3N1CCC31c3ccccc3-n3c1c2ccc3=O (stereo unspecified) | – | · | · | · | · | ·
CCCCN(C(=O)CSc1nc2ccccc2s1)c1c(N)n(CCCC)c(=O)[nH]c1=O | – | · | 99 | · | – | ·
OCc1ccc(N=Nc2ccccc2)cc1 | – | · | – | · | – | ·
COc1ccc(NC(=O)CSc2nc(N)c(C(=O)Nc3ccc(N(C)C)cc3)s2)cc1 | – | – | 98.7 | – | – | –
COC(=O)c1c(C)c2c(C)cc3ccccn3c-2c1C(=O)OC | – | ? | – | ? | – | –
COC(=O)/C=C/C(=O)N1CCN(c2ccccc2)CC1 | – | – | 96.8 | – | – | –
COc1cccc(C2Nc3ccccc3NC3=C2C(=O)CC(C)(C)C3)c1OC (stereo unspecified) | – | – | 99 | – | – | –
O=[N+]([O-])c1cc(S(=O)(=O)C(F)(F)F)ccc1Sc1nc2ccccc2[nH]1 | – | – | 91 | – | – | –
Nc1nc2ccc(N3CCOCC3)cc2s1 | – | – | 98 | – | – | –
CC(=O)c1ccc(OCCCC(=O)NC2=NCCS2)cc1 | 39 | – | – | – | – | –
CC(C)(C)CC(=O)Nc1cccc2c1CCCC2 | – | – | – | – | – | –
CCOC(=O)CSc1nc2ccccc2c(=O)n1C1CCCC1 | – | – | – | – | – | –
COc1ccccc1-c1cc(C(F)(F)F)nc(S(=O)(=O)CCCC(=O)N2CCCCC2C)n1 (stereo unspecified) | – | – | 97.7 | – | – | –
CCN1CCN(c2nc3c(c(=O)[nH]c(=O)n3C)n2CCSc2nc3ccccc3s2)CC1 | – | – | · | – | – | –
Cc1ccc(CNC(=O)C2CCCN(S(=O)(=O)c3cnc[nH]3)C2)cc1 (stereo unspecified) | – | – | – | – | – | –
CC(C)(C)C(=O)Nc1ccccc1N1CCN(C(=O)c2ccc(Cl)cc2)CC1 | – | 86.1 | · | 1.9 | – | –
COc1ccc(C(=O)Nc2cc(C(=O)c3ccccc3)c(C)oc2=O)cc1 | – | – | – | – | – | –
CN1c2ccccc2Sc2cc(N)ccc21 | – | – | 95 | – | – | –
CCN(CC)S(=O)(=O)c1cccc(NC(=O)CSc2nnc(N)s2)c1 | – | – | 98.9 | – | – | –
Cc1ccc(-c2sc(C)nc2CC(=O)O)cc1 | – | – | – | – | – | –
SMILES | MLLE-PAM2 inh | eIF4H FP inh | ALR H2O2 inh | PABP polyA inh | Efflux pump inh | SUMO HTRF inh
CCN(CC)c1ccc(/C=N/NC(=S)NCc2ccco2)cc1 | – | – | 98.6 | – | – | –
CC(C)NC(=O)c1cc(C2CCCCN2S(=O)(=O)c2cccs2)on1 (stereo unspecified) | – | · | · | · | · | ·
Cc1c(O)ccc(NS(=O)(=O)c2ccccc2)c1C | – | – | 98.8 | – | – | –
O=C(CSc1nnc2c(n1)[nH]c1ccccc12)Nc1ccc(S(=O)(=O)Nc2ncccn2)cc1 | – | – | · | – | · | –
COc1ccc(NC(=S)Nc2cccc(Cl)c2)cc1OC | 37 | – | – | – | – | –
Cc1ccc(-c2c[n+](CC(=O)Nc3ccc(C)cc3C)c3n2CCC3)cc1 | – | – | – | – | – | –
